Activity calls are given as the source filed them. Unless noted, how the calls were made is not given here.
Columns and labels:
[1] = anti-His antibody binders, primary screen, artefact control for SMM control protein annotation, biochemical, small-molecule microarray, 635 nm fluorescence (AID 1128); settings: anti-His Alexa647 antibody binding, higher = more signal;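 further: score merges feature fluorescence with signal-to-noise for each printed compound spot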
[2] = system: Human papillomavirus type 1a E7 protein (residues 1-88); experiment: HPV1a E7 small-molecule binders, primary screen, biochemical, small-molecule microarray, residues 1-88, 635 nm (AID 1129); settings: small-molecule microarray binding, fluorescence 635 nm; higher = more signal
[3] = target: Focal adhesion kinase 1 (Homo sapiens) (UniProt Q05397); experiment: small-molecule microarray binders of FAK, primary screen, biochemical, 635/667 nm fluorescence, BSA, DTT (AID 1130); settings: PTK2 binding, 635 nm fluorescence, higher = more signal;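 further: composite of spot emission at 667 nm and signal to noise over triplicate slides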
Focal adhesion kinase 1 (Homo sapiens), sequence (Q05397 whole entry, looked up): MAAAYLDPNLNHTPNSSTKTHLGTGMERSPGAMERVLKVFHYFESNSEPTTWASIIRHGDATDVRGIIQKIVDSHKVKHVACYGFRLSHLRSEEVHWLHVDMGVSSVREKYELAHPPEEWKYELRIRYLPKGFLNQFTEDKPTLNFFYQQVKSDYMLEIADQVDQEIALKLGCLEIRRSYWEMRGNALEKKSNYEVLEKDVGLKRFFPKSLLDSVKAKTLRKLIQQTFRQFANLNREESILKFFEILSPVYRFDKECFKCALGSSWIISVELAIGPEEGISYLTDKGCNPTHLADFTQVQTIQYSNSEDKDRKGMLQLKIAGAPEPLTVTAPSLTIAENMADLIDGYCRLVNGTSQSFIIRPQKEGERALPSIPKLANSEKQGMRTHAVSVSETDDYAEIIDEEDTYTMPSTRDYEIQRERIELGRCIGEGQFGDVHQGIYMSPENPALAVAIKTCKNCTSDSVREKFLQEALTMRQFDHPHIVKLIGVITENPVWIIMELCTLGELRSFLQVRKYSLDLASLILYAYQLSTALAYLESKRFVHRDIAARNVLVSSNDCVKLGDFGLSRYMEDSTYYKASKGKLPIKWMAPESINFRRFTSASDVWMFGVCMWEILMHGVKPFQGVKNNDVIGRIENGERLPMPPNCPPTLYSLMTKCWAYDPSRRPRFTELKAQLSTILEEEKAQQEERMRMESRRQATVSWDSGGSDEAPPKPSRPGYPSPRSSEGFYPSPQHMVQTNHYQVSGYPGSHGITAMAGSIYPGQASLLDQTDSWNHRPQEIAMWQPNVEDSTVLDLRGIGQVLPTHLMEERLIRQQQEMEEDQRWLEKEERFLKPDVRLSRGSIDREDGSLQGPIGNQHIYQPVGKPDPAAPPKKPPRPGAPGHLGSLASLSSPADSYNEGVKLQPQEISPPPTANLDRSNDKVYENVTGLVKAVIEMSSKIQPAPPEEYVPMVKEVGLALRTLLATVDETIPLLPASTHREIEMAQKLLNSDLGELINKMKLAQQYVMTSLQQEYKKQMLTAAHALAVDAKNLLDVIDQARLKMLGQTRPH

[4] = system: Fibrinogen (Alexa647-labelled); experiment: fibrinogen binders on compound microarrays, profiling panel, artefact control for SMM control-protein annotation, biochemical, small-molecule microarray, 635/667 nm fluorescence (AID 1131); settings: fibrinogen-A647 binding fluorescence, higher = more signal;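 further: z-score merges 667 nm fluorescence with per-spot signal-to-noise over triplicate slides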
[5] = target: Follistatin (Homo sapiens) (UniProt P19883); experiment: follistatin binders on small-molecule microarrays, primary screen, biochemical, small-molecule microarray, 635/667 nm fluorescence (AID 1132); settings: FST binding, 635 nm fluorescence, higher = more signal
Follistatin (Homo sapiens), sequence (P19883 whole entry, looked up): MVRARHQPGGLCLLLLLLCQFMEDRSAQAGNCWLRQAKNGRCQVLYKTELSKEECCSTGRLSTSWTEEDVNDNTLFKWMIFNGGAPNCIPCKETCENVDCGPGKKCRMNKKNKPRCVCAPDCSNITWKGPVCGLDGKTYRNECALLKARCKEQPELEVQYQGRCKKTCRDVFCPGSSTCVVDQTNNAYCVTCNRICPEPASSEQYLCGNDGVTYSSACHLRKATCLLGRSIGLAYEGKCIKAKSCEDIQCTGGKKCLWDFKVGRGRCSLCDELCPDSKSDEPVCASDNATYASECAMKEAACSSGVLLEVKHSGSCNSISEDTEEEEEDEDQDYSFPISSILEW

[6] = target: Fibroblast growth factor 2 (Homo sapiens) (UniProt P09038); experiment: FGF2 binders on small-molecule microarrays, primary screen, biochemical, small-molecule microarray, 635/667 nm fluorescence (AID 1133); settings: small-molecule microarray binding, FGF2, fluorescence 635/667; higher = more signal
Fibroblast growth factor 2 (Homo sapiens), sequence (P09038 whole entry, looked up): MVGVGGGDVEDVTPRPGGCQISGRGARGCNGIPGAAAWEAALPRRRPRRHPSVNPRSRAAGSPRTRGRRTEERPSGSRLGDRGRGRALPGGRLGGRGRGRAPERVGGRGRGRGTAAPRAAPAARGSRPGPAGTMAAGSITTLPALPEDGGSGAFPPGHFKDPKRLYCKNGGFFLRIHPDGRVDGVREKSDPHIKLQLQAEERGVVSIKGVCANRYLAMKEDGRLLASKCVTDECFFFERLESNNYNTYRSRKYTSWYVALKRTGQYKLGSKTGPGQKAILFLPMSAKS

[7] = mitochondrial membrane potential change in A549 cells, profiling panel, cell-based, JC-1 fluorescence, basal, 24 h, 100 nL (AID 1138); settings: higher = more signal;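 further: A549 lung adenocarcinoma cells under basal conditions with no added stimulus; test concentration not given here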
Lefty1 = Lefty1 binders on small-molecule microarrays, primary screen, biochemical, small-molecule microarray, 635/667 nm fluorescence (AID 1139); settings: small-molecule microarray binding, fluorescence 635/667; higher = more signal
[8] = system: wheat germ agglutinin (Triticum aestivum), Alexa647-labelled; experiment: wheat germ agglutinin binders on compound microarrays, profiling panel, artefact control for SMM control-protein annotation, biochemical, small-molecule microarray, 635/667 nm fluorescence (AID 1140); settings: WGA-A647 binding, 635 nm fluorescence, higher = more signal;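 further: score merges 667 nm feature emission with signal to noise over triplicate slides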
[9] = target: Luciferin 4-monooxygenase (Photinus pyralis) (UniProt P08659); experiment: firefly luciferase enzyme inhibitors, primary screen, biochemical, luminescence, purified enzyme, 2006 set (AID 1141); settings: SteadyGlo luminescence, 30 min, higher = more signal, called active from +8 up or from −8 down;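 further: cell-free assay with purified firefly luciferase at 100 ng per well in PBS; test concentration not given here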
Luciferin 4-monooxygenase (Photinus pyralis), sequence (P08659 whole entry, looked up): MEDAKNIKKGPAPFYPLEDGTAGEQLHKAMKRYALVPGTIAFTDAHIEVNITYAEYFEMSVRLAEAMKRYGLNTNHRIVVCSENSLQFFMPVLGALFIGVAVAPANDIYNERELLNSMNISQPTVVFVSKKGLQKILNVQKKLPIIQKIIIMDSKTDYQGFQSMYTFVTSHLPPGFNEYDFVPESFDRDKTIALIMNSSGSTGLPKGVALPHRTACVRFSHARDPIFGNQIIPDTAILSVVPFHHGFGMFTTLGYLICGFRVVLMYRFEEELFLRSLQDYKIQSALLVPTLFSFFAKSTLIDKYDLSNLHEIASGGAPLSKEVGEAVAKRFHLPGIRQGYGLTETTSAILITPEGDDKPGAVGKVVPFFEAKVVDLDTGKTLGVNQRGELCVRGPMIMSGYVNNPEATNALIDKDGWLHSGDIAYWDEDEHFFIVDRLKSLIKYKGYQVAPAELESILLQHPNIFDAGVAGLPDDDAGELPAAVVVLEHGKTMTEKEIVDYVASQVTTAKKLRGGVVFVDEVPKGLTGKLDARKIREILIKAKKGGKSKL

[10] = system: Wnt5a (protein binding on small-molecule microarray); experiment: Wnt5a binders on small-molecule microarray, primary screen, biophysical, 635/667 nm fluorescence (AID 1142); settings: 635 nm fluorescence, higher = more signal;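 further: fluorescence read at 667 nm with signal to noise per printed feature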
[11] = cell viability in Huh7 cells, primary screen, cytotoxicity control for HCV replication inhibitor project, CellTiter-Glo luminescence, basal, 48 h (AID 1143); settings: Huh7 HCV replicon, higher = more signal, called active from +8 up or from −8 down;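 further: Huh7 hepatoma cells carrying a hepatitis C replication reporter with no stimulus; test concentration not given here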
[12] = P. aeruginosa biofilm formation inhibitors, primary screen, PAO1 strain, BacTiter-Glo luminescence, LB-PBS (AID 1144); settings: 12 h, higher = more signal
[13] = CREB reporter modulators without forskolin, primary screen, cell-based, PC12, CRE-LacZ reporter, unstimulated (AID 1145); settings: no forskolin, luminescence, 4.5 h, higher = more signal, called active from +8 up or from −8 down
[14] = CREB reporter modulators under forskolin, primary screen, cell-based, PC12, CRE-LacZ reporter, forskolin-stimulated (AID 1146); settings: luminescence, 4.5 h, higher = more signal, called active from +8 up or from −8 down;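 further: PC12 cells with 6xCRE LacZ reporter stimulated by forskolin 10 µM; beta-galactosidase reporter signal reflecting CREB driven transcription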
[15] = target: Streptavidin (Streptomyces avidinii) (UniProt P22629); experiment: streptavidin binders on small-molecule microarray, primary screen, artefact control for SMM compound annotation, biophysical, 635/667 nm fluorescence (AID 1147); settings: streptavidin binding, higher = more signal;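 further: signal reflects streptavidin binding to arrayed compounds as a control protein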
Streptavidin (Streptomyces avidinii), sequence (P22629 whole entry, looked up): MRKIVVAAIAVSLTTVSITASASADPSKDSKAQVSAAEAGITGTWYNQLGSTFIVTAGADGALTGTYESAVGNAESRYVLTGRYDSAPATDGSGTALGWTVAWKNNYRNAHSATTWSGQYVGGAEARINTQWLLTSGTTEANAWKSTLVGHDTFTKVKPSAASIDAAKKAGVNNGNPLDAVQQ

[16] = small-molecule binders of probe aInhba, primary screen, biochemical, small-molecule microarray, 635/667 nm fluorescence (AID 1148); settings: higher = more signal;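 further: score merges 667nm spot fluorescence with signal-to-noise for antibody binding to printed compounds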
Torsin-1A (Homo sapiens) [17] = target: Torsin-1A (Homo sapiens) (UniProt O14656); experiment: torsin A binders from cell lysate, primary screen, small-molecule microarray, wild-type, 635/667 nm (AID 1149); settings: COS7 hTOR1A-WT lysate, 635 nm fluorescence, higher = more signal
Torsin-1A (Homo sapiens), sequence (O14656 whole entry, looked up): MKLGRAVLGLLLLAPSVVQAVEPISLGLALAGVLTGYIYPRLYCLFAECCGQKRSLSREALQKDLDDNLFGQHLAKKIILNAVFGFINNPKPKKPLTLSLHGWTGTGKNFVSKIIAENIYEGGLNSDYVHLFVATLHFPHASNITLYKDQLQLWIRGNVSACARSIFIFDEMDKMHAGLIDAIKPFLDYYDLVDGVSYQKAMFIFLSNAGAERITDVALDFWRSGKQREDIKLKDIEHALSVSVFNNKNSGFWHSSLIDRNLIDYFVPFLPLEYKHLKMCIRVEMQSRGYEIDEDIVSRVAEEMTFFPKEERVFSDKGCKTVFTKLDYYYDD

Torsin-1A (Homo sapiens) [18] = target: Torsin-1A (Homo sapiens) (UniProt O14656); experiment: small-molecule binders of mutant TOR1A in lysate, primary screen, cell lysate, small-molecule microarray, COS7 lysate, 635/667 nm fluorescence (AID 1150); settings: COS7 hTOR1A mutant lysate, 635 nm fluorescence, higher = more signal;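 further: score pools 667 nm emission and signal to noise measuring lysate protein binding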
[19] = system: Sonic hedgehog protein (Shh); experiment: small-molecule binders of Shh protein, primary screen, biochemical, small-molecule microarray, 635/667 nm fluorescence (AID 1151); settings: small-molecule microarray binding, 635 nm fluorescence; higher = more signal;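 further: Shh protein binding to compounds spotted on small-molecule microarray slides; score combines spot fluorescence intensity with signal-to-noise across triplicate slides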

Row | Compound | composite z-score [1] | composite z-score [2] | composite z-score [3] | composite z-score [4] | composite z-score [5] | composite z-score [6] | z-score [7] | composite z-score (Lefty1) | composite z-score [8] | z-score [9] | composite z-score [10] | z-score [11] | z-score [12] | z-score [13] | z-score [14] | composite z-score [15] | composite z-score [16] | composite z-score (Torsin-1A (Homo sapiens) [17]) | composite z-score (Torsin-1A (Homo sapiens) [18]) | composite z-score [19]
1 | C=CCOC(=O)[C@@H]1[C@H]2C(=O)O[C@H](c3ccccc3)[C@H](c3ccccc3)N2[C@H](c2ccc(OCCOC(=O)[C@H]3C[C@H]4C(=O)N[C@@H](CCCC[N+](C)(C)C)C(=O)N4[C@H]3c3ccc(O)cc3)cc2)[C@@]12C(=O)Nc1ccc(I)cc12 | 2.62 | 1.2 | 0.831 | 0.542 | 1.4 | 1.62 | -1.93 | 1.63 | 0.756 | 0.205 (inactive) | 0.568 | -0.449 (inactive) | -0.0678 (inactive) | 0.277 (inactive) | -0.391 (inactive) | 0.0658 | 0.0982 | 0.636 | 0.644 | 2.15
2 | COc1cc(CO)cc(I)c1O[C@H]1C=C(C(=O)NCCO)C[C@@H](N(Cc2ccc(F)cc2)C(=O)C2CCCO2)[C@@H]1O (stereo not given in full) | 0.608 | 0.317 | 0.079 | 0.247 | 0.34 | 0.47 | 1.46 | -0.0522 | 0.517 | -0.951 (inactive) | -0.212 | -0.457 (inactive) | -0.583 (inactive) | 0.949 (inactive) | -1.24 (inactive) | -0.274 | -0.227 | -0.0326 | -0.0306 | 0.399
3 | COc1cc2c(cc1OC)CN(C(=O)[C@H]1[C@@H]3C(=O)O[C@@H](c4ccccc4)[C@@H](c4ccccc4)N3[C@@H](c3ccc(OCCO)cc3)[C@]13C(=O)Nc1ccc(C#CCCO)cc13)CC2 | 1.43 | 1.22 | 0.541 | 0.939 | 1.35 | 0.742 | -0.96 | 1.14 | 1.01 | 0.268 (inactive) | 0.455 | 0.0229 (inactive) | -0.0983 (inactive) | -0.61 (inactive) | -0.48 (inactive) | 1.31 | 0.659 | 0.272 | 0.764 | 1.62
4 | O=C1c2ccccc2[C@@]2(Cc3ccccc3N(C3CC3)C2=O)[C@H](c2ccc(CO)cc2)N1C1CCCCC1 | -1.14 | -0.729 | -0.375 | -0.624 | -0.667 | -0.329 | 0.306 | -0.825 | 0.637 | 0.429 (inactive) | -0.157 | 0.0786 (inactive) | 0.122 (inactive) | 0.145 (inactive) | 0.428 (inactive) | -0.885 | -0.0791 | -0.822 | -0.928 | -0.309
5 | COCCOC(=O)N1C(=O)[C@@]2(c3cc(C#Cc4ccc(OC)cc4)ccc31)[C@H](C(=O)N1CCCCCCC1)[C@H]1C(=O)O[C@H](c3ccccc3)[C@H](c3ccccc3)N1[C@@H]2c1ccc(O)cc1 | -0.0844 | 1.12 | 0.277 | 0.205 | 1.38 | 0.541 | -1.42 | 1.04 | 0.351 | -0.0524 (inactive) | 0.164 | -5.16 (inactive) | -1.11 (inactive) | -1.02 (inactive) | -0.841 (inactive) | 0.123 | 0.696 | 0.536 | 0.864 | 1.47
